# Data published in the supplement of paper PMC8728848.
# Many of the other results were omitted from the sample, so the strongest signals are more common in it than they were.
# Assays:
# Test in all cases: glycan array binding signal (z-score within array); higher = stronger binding
# [1] = system: Neu5Ac(a2-6)GlcNAc(b1-4)GlcNAc; conditions: glycan notation: IUPAC condensed, linker removed
# Summary of the method: (§1)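 From the Consortium for Functional Glycomics database, 3228 arrays were curated, keeping only those whose protein sequence was available. Binding is given as a within-array Z-score averaged across arrays sharing a protein sequence and across linkers. Negative Z-scores can be read as non-binding.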
# [2] = system: Neu5Ac(a2-8)Neu5Ac(a2-8)Neu5Ac(a2-3)Gal(b1-4)Glc; conditions: glycan notation: IUPAC condensed, linker removed
# Summary of the method: as §1
# [3] = system: Neu5Ac(a2-6)GalNAc(b1-4)GlcNAc6S; conditions: glycan notation: IUPAC condensed, linker removed
# Summary of the method: as §1
# [4] = system: Neu5Ac(a2-8)Neu5Ac(a2-3)[GalNAc(b1-4)]Gal(b1-4)Glc; conditions: glycan notation: IUPAC condensed, linker removed
# Summary of the method: as §1
# Neu5Ac(a2-6)Gal = conditions: glycan notation: IUPAC condensed, linker removed
# Summary of the method: as §1
# [5] = system: Neu5Ac(a2-8)Neu5Ac(a2-3)Gal(b1-4)Glc; conditions: glycan notation: IUPAC condensed, linker removed
# Summary of the method: as §1
# [6] = system: Neu5Ac(a2-8)Neu5Ac(a2-8)Neu5Ac(a2-3)[GalNAc(b1-4)]Gal(b1-4)Glc; conditions: glycan notation: IUPAC condensed, linker removed
# Summary of the method: as §1
# [7] = system: Neu5Ac(a2-8)Neu5Ac(a2-3)Gal(b1-3)GalNAc(b1-4)[Neu5Ac(a2-3)]Gal(b1-4)Glc; conditions: glycan notation: IUPAC condensed, linker removed; mutation: R125K
# Summary of the method: as §1
# [8] = system: Neu5Ac(a2-8)Neu5Ac(a2-3)Gal(b1-4)GlcNAc; conditions: glycan notation: IUPAC condensed, linker removed; mutation: R125K
# Summary of the method: as §1
# Neu5Ac(a2-6)GalNAc = conditions: glycan notation: IUPAC condensed, linker removed
# Summary of the method: as §1
# Sequence of Regenerating Gene IV (Homo sapiens), Q9BYZ8 (Q9BYZ8 whole entry, looked up): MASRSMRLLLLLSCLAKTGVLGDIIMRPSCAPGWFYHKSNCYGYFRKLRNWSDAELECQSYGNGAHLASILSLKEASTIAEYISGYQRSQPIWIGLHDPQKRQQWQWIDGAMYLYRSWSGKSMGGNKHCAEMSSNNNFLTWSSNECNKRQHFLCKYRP
# Sequence of PILRb (Mus musculus), Q2YSF2 (Q2YSF2 entry or part of it): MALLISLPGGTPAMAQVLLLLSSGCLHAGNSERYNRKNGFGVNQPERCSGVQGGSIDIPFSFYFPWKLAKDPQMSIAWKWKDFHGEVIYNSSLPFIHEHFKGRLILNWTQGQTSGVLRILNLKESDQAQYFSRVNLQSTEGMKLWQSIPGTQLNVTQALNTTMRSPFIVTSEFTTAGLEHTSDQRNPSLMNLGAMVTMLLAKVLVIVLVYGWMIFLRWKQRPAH
# Sequence of CHI3L1 (Homo sapiens), P36222 (P36222 whole entry): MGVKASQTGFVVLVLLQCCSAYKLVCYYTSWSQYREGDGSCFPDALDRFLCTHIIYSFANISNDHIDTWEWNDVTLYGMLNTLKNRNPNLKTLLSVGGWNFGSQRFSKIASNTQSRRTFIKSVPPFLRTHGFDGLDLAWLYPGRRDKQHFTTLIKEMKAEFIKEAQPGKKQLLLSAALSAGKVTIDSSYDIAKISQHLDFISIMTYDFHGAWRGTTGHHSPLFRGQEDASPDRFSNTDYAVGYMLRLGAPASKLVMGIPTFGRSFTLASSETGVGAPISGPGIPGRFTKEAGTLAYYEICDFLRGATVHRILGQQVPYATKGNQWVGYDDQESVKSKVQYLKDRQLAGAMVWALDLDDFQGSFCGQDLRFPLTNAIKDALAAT
# Sequence of SRLC (Mus musculus), Q8VIF6 (Q8VIF6 other isoform, or with tags, fused parts or gaps): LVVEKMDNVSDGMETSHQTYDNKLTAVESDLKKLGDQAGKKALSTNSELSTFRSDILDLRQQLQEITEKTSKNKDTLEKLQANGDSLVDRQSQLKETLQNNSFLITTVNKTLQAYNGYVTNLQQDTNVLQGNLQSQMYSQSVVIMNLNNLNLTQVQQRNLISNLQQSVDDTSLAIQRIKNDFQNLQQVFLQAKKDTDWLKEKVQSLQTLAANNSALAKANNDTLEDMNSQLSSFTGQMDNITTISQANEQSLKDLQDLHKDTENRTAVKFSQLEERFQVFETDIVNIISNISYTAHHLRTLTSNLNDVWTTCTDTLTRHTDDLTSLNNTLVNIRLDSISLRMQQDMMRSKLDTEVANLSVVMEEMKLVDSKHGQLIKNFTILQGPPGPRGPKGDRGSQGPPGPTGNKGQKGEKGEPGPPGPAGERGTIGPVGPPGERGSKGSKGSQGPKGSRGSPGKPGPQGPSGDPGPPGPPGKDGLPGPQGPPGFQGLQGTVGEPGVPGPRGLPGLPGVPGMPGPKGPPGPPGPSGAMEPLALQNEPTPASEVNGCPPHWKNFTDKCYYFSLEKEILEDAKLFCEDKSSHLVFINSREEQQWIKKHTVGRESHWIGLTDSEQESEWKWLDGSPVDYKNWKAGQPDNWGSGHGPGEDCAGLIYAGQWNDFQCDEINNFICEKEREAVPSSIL
# Sequence of PILRa (Mus musculus), Q2YSF3 (Q2YSF3 entry or part of it): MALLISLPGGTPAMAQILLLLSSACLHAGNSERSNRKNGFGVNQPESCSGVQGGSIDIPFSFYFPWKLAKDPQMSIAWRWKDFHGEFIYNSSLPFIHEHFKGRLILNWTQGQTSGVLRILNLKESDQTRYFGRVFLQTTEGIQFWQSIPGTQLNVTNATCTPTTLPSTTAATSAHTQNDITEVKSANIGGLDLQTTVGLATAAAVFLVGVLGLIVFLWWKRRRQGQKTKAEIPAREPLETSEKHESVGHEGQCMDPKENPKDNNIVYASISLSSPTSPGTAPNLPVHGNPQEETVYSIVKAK
# Sequence of Neurocan (Homo sapiens), O14594 (O14594 other isoform, or with tags, fused parts or gaps): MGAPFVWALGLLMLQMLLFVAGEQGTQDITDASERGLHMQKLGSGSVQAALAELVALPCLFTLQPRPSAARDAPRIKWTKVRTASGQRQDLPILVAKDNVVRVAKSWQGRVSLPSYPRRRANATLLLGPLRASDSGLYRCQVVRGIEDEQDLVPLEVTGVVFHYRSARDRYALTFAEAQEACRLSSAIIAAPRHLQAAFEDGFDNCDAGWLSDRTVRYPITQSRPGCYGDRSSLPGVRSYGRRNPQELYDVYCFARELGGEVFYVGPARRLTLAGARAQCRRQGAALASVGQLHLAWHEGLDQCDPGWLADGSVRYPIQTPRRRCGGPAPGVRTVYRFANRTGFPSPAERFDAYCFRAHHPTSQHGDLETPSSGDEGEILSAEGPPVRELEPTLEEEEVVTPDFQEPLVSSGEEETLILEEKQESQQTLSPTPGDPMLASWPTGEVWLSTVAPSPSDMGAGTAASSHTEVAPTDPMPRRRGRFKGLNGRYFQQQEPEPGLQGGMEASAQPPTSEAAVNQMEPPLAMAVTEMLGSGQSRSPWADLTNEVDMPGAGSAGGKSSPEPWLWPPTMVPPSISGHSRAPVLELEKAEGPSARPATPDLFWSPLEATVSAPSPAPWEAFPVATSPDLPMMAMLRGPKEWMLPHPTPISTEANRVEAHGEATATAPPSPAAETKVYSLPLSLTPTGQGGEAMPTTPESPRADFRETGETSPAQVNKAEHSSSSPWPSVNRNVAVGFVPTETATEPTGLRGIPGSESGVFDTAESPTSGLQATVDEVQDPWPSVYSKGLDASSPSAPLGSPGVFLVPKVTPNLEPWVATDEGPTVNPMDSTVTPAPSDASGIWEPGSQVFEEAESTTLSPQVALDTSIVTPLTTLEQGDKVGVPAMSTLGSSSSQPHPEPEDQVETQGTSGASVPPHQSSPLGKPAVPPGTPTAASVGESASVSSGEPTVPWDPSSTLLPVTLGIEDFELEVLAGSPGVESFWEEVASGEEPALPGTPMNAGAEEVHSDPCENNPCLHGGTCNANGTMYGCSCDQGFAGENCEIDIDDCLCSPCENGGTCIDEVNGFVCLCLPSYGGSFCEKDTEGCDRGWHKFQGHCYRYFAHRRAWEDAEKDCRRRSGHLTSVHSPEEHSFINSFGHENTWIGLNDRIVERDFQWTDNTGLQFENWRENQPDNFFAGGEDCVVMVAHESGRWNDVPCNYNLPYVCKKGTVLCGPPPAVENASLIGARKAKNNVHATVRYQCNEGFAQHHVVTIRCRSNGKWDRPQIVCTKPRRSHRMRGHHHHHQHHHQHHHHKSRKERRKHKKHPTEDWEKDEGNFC
# Sequence of Avaren (Actinomycete K97) (chain, as listed by the source): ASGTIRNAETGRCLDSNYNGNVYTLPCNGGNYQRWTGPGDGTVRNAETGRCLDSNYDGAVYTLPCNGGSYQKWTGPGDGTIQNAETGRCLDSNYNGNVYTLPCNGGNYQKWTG
substance,measurement,setting,value
"PILRb (Mus musculus), Q2YSF2",glycan array binding signal (z-score),[1],-0.085
same,glycan array binding signal (z-score),[2],-0.167
MpAFP RI GFP (Marinomonas primoryensis),glycan array binding signal (z-score),[3],-0.16
Avaren (Actinomycete K97),glycan array binding signal (z-score),[4],-0.117
"HARE (Homo sapiens), Q8WWQ8",glycan array binding signal (z-score),Neu5Ac(a2-6)Gal,-0.26
"Regenerating Gene IV (Homo sapiens), Q9BYZ8",glycan array binding signal (z-score),Neu5Ac(a2-6)Gal,0.693
same,glycan array binding signal (z-score),[5],0.532
same,glycan array binding signal (z-score),[6],-0.332
"SRLC (Mus musculus), Q8VIF6",glycan array binding signal (z-score),[5],-0.188
"PILRa (Mus musculus), Q2YSF3",glycan array binding signal (z-score),Neu5Ac(a2-6)Gal,2.04
"Siglec-8 (Homo sapiens), Q9NYZ4",glycan array binding signal (z-score),[7],-0.164
same,glycan array binding signal (z-score),[8],-0.473
"CHI3L1 (Homo sapiens), P36222",glycan array binding signal (z-score),[3],-0.113
same,glycan array binding signal (z-score),[2],-0.11
"Neurocan (Homo sapiens), O14594",glycan array binding signal (z-score),Neu5Ac(a2-6)GalNAc,0.364
